Screens as filed in PubChem BioAssay.
Tau fibril ThT – qHTS for Inhibitors of Tau Fibril Formation, Thioflavin T Binding | AID 1460, 2008 | Potency, µM (series often up to 57.4 µM), actives largely listed as inhibitors | Microtubule-associated protein tau (Homo sapiens), P10636 | recombinant tau K18 P301L, heparin-induced fibrillization, ThT fluorescence | 270,000 compounds, 2.1% hits; also: nearly all actives have a fitted effect of over 55% in size
Target sequence (P10636 561-689 P618L limits assumed): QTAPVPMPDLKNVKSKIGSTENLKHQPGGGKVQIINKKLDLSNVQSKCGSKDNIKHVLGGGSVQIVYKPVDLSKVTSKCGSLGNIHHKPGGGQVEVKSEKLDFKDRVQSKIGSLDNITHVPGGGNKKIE
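Fibril formation assay: tau K18 P301L at 15 uM with trace Alexa 594 label, heparin inducer 20 uM, pH 7 sodium acetate buffer, 37 C for 6 hr; endpoint ThT signal.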
Tau fibril FP – qHTS for Inhibitors of Tau Fibril Formation, Fluorescence Polarization; Microtubule-associated protein tau (Homo sapiens), P10636; Potency, µM (highest dose often 57.7 µM), hits mostly inhibitors; 280,000 compounds, 0.39% hits; K18 P301L tau heparin fibrillization, Alexa594 FP, 6 h; also: nearly all actives have a fitted effect of over 55% in size
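Human K18 P301L fragment (15 uM unlabeled plus 0.24 uM Alexa 594-labeled) in 100 mM sodium acetate pH 7 with compound, aggregation induced by 20 uM heparin for 6 hr at 37 C. ThT (30 uM) added for 1 hr, then Alexa 594 FP read.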
TR SRC2 fluor cs – Total Fluorescence Counterscreen for Inhibitors of the Interaction of Thyroid Hormone Receptor and Steroid Receptor Coregulator 2; TRb/SRC2 Texas Red total fluorescence interference; Potency, µM (series often up to 106 µM); 280,000 compounds, 0.29% hits; AID 1479, 2009; active = well fitted curve in either direction with a large enough effect; inconclusive = small, poorly fitted or top-dose-only effect
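Human TRb ligand-binding domain at 0.6 uM with 20 nM Texas Red SRC2 peptide in Tris buffer containing 1 uM T3 and 5% DMSO, incubated with compound 5 h at ambient temperature. Total fluorescence (555/632 nm) calculated as parallel + 2 × perpendicular.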
Tau fluor counter – Counterscreen qHTS for Inhibitors of Tau Fibril Formation, Fluorescence Polarization. tau K18 P301L (four-repeat tau fragment) Alexa594 fluorescence, heparin fibrillization. Potency, µM (highest dose often 57.7 µM). 280,000 compounds, 0.93% hits; also: nearly all actives have a fitted effect of over 55% in size
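Human K18 P301L tau (15 uM unlabeled plus 0.24 uM Alexa 594-labeled, final) in 100 mM sodium acetate pH 7 was mixed with compound and 20 uM heparin and incubated 6 hr at 37 C.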
TRb-SRC2 inh – qHTS for Inhibitors of the Interaction of Thyroid Hormone Receptor and Steroid Receptor Coregulator 2; 280,000 compounds, 0.065% hits; TRbeta-SRC2 peptide binding, fluorescence polarization; receptor liganded with 1 µM T3; Potency, µM (titrated, usually from 106 µM), hits mostly inhibitors; AID 1469, 2008; also: nearly all actives have a fitted effect of over 50% in size
Target sequence (P10828 whole entry, looked up): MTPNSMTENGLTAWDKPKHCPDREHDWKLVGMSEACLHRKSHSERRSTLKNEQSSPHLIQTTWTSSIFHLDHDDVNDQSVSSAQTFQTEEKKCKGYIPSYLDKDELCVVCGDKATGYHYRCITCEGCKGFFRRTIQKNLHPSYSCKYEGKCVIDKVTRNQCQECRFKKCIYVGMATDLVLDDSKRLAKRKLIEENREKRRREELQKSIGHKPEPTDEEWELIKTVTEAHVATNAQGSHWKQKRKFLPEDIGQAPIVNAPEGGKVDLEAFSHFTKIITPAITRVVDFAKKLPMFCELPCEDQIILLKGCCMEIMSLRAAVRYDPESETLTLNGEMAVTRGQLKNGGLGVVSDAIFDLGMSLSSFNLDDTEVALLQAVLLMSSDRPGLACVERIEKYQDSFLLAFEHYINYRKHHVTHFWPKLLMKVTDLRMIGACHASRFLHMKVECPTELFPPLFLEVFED
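Decrease in fluorescence polarization of 20 nM Texas Red SRC2 coactivator peptide flagged inhibition of its binding to 0.6 uM TRb LBD; 1 uM T3 included, incubation 5 hr, ex 555/em 632 nm.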
Hits are given with their value; n = inactive; u = inconclusive; x = not tested or not shown; ! = not active in a repeat; [ ] = another dose, or the depositor's remark. A selection: hits, their analogues and other compounds. The true share with any hit is near 3.1%. Unless noted, calls follow the shape of the dose curve; as a rule, active = well fitted curve in the direction sought with a large enough effect; inconclusive = small, poorly fitted or top-dose-only effect, or another doubt; inactive = no such curve, though single readings can be large; an effect the other way counts as inactive or inconclusive.

SMILES	Tau fibril ThT	Tau fibril FP	TR SRC2 fluor cs	Tau fluor counter	TRb-SRC2 inh
CC(C)CCNC(=O)c1ccc2c(SCC(=O)O)c3c(nc2c1)CCCC3	u	n	n	n	n
CN(C)c1ccc(/C=C/C(=O)c2ccccc2)cc1[N+](=O)[O-]	10µM	n	n	u	n
CCOC(=O)C(CC)Sc1nnc2[nH]c(=O)cc(C)n12 (configuration not stated)	n	n	n	n	n
O=C(CCl)Nc1ccccc1C(=O)c1ccccc1	n	n	n	n	n
CC[C@H]1C(c2cccc(Cl)c2)=NN(c2ccccc2)[C@@H]1CO	u	n	n	14µM[quencher]	n
N#C/C(=C(/O)c1ccc(-c2cccc([N+](=O)[O-])c2)o1)c1nc2ccccc2s1	6.3µM	n	n	u	n
COCCCNC(=O)c1cc2cc(Br)ccc2oc1=O	n	n	n	n	n
O=C(CSc1nc(-c2ccc(F)cc2)[nH]c1-c1ccc(F)cc1)Nc1ccc2c(c1)OCO2	u	u	n	u	n
CCOC(CNC(=O)c1ccc(N2CCc3ccccc32)c([N+](=O)[O-])c1)OCC	12.6µM	u	n	u	n
CC1(C)Cc2c(c(N3CCOCC3)nc3snc(N)c23)CO1	13µM	u	n	n	n
CO/N=C1\C[C@]2(C[C@@H]3C[C@@H](C/C=C(\C)C[C@@H](C)/C=C/C=C4\CO[C@@H]5[C@H](O)C(C)=C[C@@H](C(=O)O3)[C@]45O)O2)O[C@H](/C(C)=C/C(C)C)[C@H]1C	x	x	n	x	n
Cc1ccc(NCC(=O)N/N=C/c2cc(O)ccc2[N+](=O)[O-])cc1	14µM	n	n	n	n
C=CCNC(=S)N/N=C/c1ccc(-c2ccc(OC)cc2)o1	u	n	n	20µM[quencher]	n
COc1cccc(/C=N/NC(=O)c2oc3nc(-c4ccccc4)cc(-c4ccco4)c3c2N)c1	u	n	n	n	n
CCN1c2ccccc2-c2nc(SCC(=O)Nc3cccc(C(F)(F)F)c3)ncc2S1(=O)=O	n	28µM	n	u	n
CSc1nnc(C)c(=O)n1COC(=O)/C=C/c1ccc2c(c1)OCO2	n	n	n	n	n
Cc1c(Cl)cccc1-n1ncc(C(=O)Nc2ccc(Br)cc2F)c1C1CCNCC1	n	n	u	n	n
COc1cccc(Nc2nc(-c3ccc4c(c3)OCCO4)cs2)c1	7.1µM	n	n	11µM[quencher]	n
O=C(Nc1ccc(OCC(F)(F)C(F)F)cc1)c1ccncc1	n	n	n	n	n
CCOc1ccccc1N1CCN(C2=C(NS(=O)(=O)c3cccs3)C(=O)c3ccccc3C2=O)CC1	8.9µM	u	n	13µM[quencher]	n
CC1(C)CC(=O)C2=C(C1)N(c1ccc(F)cc1)C(N)=C(C#N)C2c1cccs1 (configuration not stated)	n	n	n	n	n
COc1ccc2oc(=O)c(-c3csc(-c4ccc(Br)cc4)n3)cc2c1	n	n	n	n	n
O=C(Nc1ccc2c(c1)OCCO2)c1ccccc1F	n	n	n	n	n
COc1ccccc1C(=O)Nc1nc(-c2ccc3c(c2)OCCO3)cs1	n	n	n	u	n
O=C(NCc1ccccc1Cl)c1cnc(N2CCCCC2)c2ccccc12	n	n	1585µM[quencher]	n	n
SMILES	Tau fibril ThT	Tau fibril FP	TR SRC2 fluor cs	Tau fluor counter	TRb-SRC2 inh
COc1ccc(NC(=S)NC(NC(=O)CCl)C(Cl)(Cl)Cl)c([N+](=O)[O-])c1 (configuration not stated)	15.8µM	n	n	u	n
Oc1csc(Cc2nc(-c3ccc4ccccc4c3)cs2)n1	3.5µM	n	n	13µM[quencher]	n
CSc1cccc(NC(=O)C2CCN(S(=O)(=O)c3ccc4[nH]c5c(c4c3)CCCCC5)CC2)c1	n	n	n	u	n
Brc1ccc(-c2ccc(/C=N/Nc3nc4ccccc4[nH]3)o2)cc1	n	n	u	n	n
O=C(/C=C/c1cccs1)c1ccc([N+](=O)[O-])cc1	u	n	n	n	n
O=C(COC(=O)C1CC(O)CN1S(=O)(=O)c1ccc(Cl)cc1)c1ccccc1 (configuration not stated)	n	n	0.11µM[quencher]	n	n
O=C(c1ccc([N+](=O)[O-])cc1)n1nc(-c2ccccc2)nc1NCc1ccccc1	n	n	n	n	n
Nc1[nH]nc2c1NN(c1ccc(Cl)cc1Cl)N2	3.55µM	u	n	u	n
COc1ccccc1CNS(=O)(=O)c1ccc2[nH]c3c(c2c1)CCCCC3	n	u	u	16µM[quencher]	n
COC(=O)Cn1c(=O)c2c(n(Cc3ccccc3)c1=O)N/C(=C/c1ccc(Br)cc1)C2=O	15.8µM	n	n	u	n
Oc1ccc(C2Nc3cccc4cccc(c34)N2)c(O)c1	14µM	u	u	7.9µM[quencher]	n
COc1ccc2nc(-n3c(C)ccc3C)sc2c1	u	n	n	n	n
O=C(CCCc1ccccc1)N1CCN(c2ccc([N+](=O)[O-])cc2)CC1	2.2µM	n	n	n	n
Nc1nnc(Cc2cccc(Br)c2)s1	n	n	n	n	n
CN1/C(=C\C=N\O)C(C)(C)c2ccccc21	u	n	n	n	n
O=C1C2C(C(=O)N1/N=C/c1cc(Br)cc([N+](=O)[O-])c1O)C1C=CC2C12CC2 (configuration not stated)	7.9µM	n	n	n	n
Cc1ccc(C(=O)CC2(O)C(=O)N(CCc3ccccc3)c3ccc(Cl)cc32)cc1 (configuration not stated)	n	n	n	n	n
Cc1cccc(C2=NN(c3ccccc3)[C@H](CO)[C@H]2c2ccc(Cl)cc2)c1	u	u	n	11µM[quencher]	n
CC1(C)CC(=O)C=C(NC2=CC3OC(c4ccccc4)OCC3OC2=O)C1 (configuration not stated)	18µM	u	n	n	n
CC(C(=O)Nc1cccc([N+](=O)[O-])c1)[n+]1ccccc1 (configuration not stated)	22µM	n	n	n[2.34 µM]	n
C/[N+]([O-])=C\c1coc2ccccc2c1=O	n	n	n	n	n
COc1cc(/C=C2/C(=O)c3cccc([N+](=O)[O-])c3C2=O)c(Br)cc1O	12.6µM	u	n	u	n
CCOc1ccccc1NC(=O)N1CCN(C)c2ncccc21	n	n	n	n	n
O=C(CSc1nc2c([nH]c3ccccc32)c(=O)n1-c1ccc(Cl)cc1)N1CCCCCC1	n	n	n	n	n
CC1(OC(=O)C2CCCC2)C(=O)C=C2C=C(c3ccsc3)N(Cc3ccccc3)C=C2C1=O (configuration not stated)	10µM!	u	n[11.2 µM]	n[11.6 µM]	n[11.2 µM]
COc1cn(CC(=O)Nc2ccc(C)cc2C)c(CN2CCCCC2)cc1=O	n	n	n	n	n
